According to PubChem BioAssay (NCATS):
Inconclusive results are not listed. A call without a number means that no potency is given here. Calls of active or inactive are those of the source. Calls follow the shape of the dose curve; as a rule, active = well fitted curve in the direction sought with a large enough effect; inconclusive = small, poorly fitted or top-dose-only effect, or another doubt; inactive = no such curve, though single readings can be large; an effect the other way counts as inactive or inconclusive.

What was measured:
HEK293T = test: qHTS assay to identify novel small-molecules to repurpose for Merkel cell carcinoma treatment (AID 1296009); conditions: MCC and control cell lines, CellTiter-Glo viability, 72 h; at 44.8 µM (top of the series) unless noted; also: nearly all actives have a fitted effect of over 60% in size; also: potency is read from the fitted curve at half-maximal effect
How it was run: (§1)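 Cells were treated for 72 hr at 37 degree celsius with compounds in 8- or 11-point dose response. Viability was read by CellTiter-Glo luminescence, normalized to no-cell (cytotoxicity) and DMSO controls.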

MCC-13 = test: as above; conditions: MCC and control cell lines, CellTiter-Glo viability, 72 h; series mostly up to 46 µM
How it was run: as §1

MCC-26 = test: as above; conditions: MCC and control cell lines, CellTiter-Glo viability, 72 h; series mostly up to 46 µM
How it was run: as §1

MKL-1 = test: as above; conditions: MCC and control cell lines, CellTiter-Glo viability, 72 h; series mostly up to 46 µM
How it was run: as §1

MKL-2 = test: as above; conditions: MCC and control cell lines, CellTiter-Glo viability, 72 h; series mostly up to 46 µM
How it was run: as §1

UISO = test: as above; conditions: MCC and control cell lines, CellTiter-Glo viability, 72 h; series mostly up to 46 µM
How it was run: as §1

WaGa = test: as above; conditions: MCC and control cell lines, CellTiter-Glo viability, 72 h; series mostly up to 46 µM
How it was run: as §1

C33A = test: Primary qHTS to identify gynecologic anti-cancer compounds using libraries of approved drugs and bioactive compounds (AID 1345084); conditions: Gynecologic cancer cell panel viability, ATPlite luminescence, 48 h; series mostly up to 57.5 µM; also: nearly all actives have a fitted effect of over 55% in size
How it was run: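 Cells, 1,000 per well, plated 16 h, then exposed 48 h at 37 C to compounds. Viability by ATPlite luminescence after 15 min at room temperature.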

NIH3T3 = test: qHTS assay to identify novel small-molecules to repurpose for Merkel cell carcinoma treatment (AID 1296009); conditions: MCC and control cell lines, CellTiter-Glo viability, 72 h; at 44.8 µM (top of the series) unless noted; also: nearly all actives have a fitted effect of over 60% in size; also: potency is read from the fitted curve at half-maximal effect
How it was run: as §1

SMILES | outcome (HEK293T) | Potency (MCC-13) | Potency (MCC-26) | Potency (MKL-1) | Potency (MKL-2) | Potency (UISO) | Potency (WaGa) | Potency (C33A) | outcome (NIH3T3)
CCCC(=O)O[C@]1(C(=O)CO)CC[C@H]2[C@@H]3CCC4=CC(=O)CC[C@]4(C)[C@H]3[C@@H](O)C[C@@]21C | inactive | inactive | inactive | inactive | inactive | inactive | inactive | inactive | 
CC(C)(C(=O)c1cccnc1)c1cccnc1 | inactive | inactive |  | inactive | inactive | inactive | inactive | inactive | inactive
CCOC(=O)n1ccn(C)c1=S |  | inactive | inactive | inactive | inactive | inactive | inactive | inactive | inactive
CCN1CCC[C@H]1CNC(=O)c1c(OC)ccc(Br)c1OC | inactive | inactive |  | inactive | inactive | inactive | inactive | inactive | 
O=C1OC(c2ccc(O)cc2)(c2ccc(O)cc2)c2ccccc21 |  | inactive | inactive | inactive | inactive | inactive | inactive | inactive | 
CC1=C(C(=O)O)N2C(=O)[C@@H](NC(=O)[C@H](N)c3ccc(O)cc3)[C@H]2SC1 | inactive | inactive | inactive | inactive | inactive | inactive | inactive | inactive | 
CC[C@@H](CO)NCCN[C@@H](CC)CO | inactive | inactive | inactive | inactive | inactive | inactive | inactive | inactive | inactive
Nc1nc2ncc(CNc3ccc(C(=O)N[C@@H](CCC(=O)O)C(=O)O)cc3)nc2c(=O)[nH]1 | inactive | inactive | inactive | inactive | inactive | inactive | inactive | inactive | 
C[C@]12CCC(=O)C=C1[C@@H]1C[C@@H]1[C@H]1[C@@H]3[C@@H]4C[C@@H]4[C@@]4(CCC(=O)O4)[C@@]3(C)CC[C@@H]12 |  | inactive | inactive | inactive | inactive |  |  |  | 
CCC(=O)c1c(O)cc(O)cc1O | inactive | inactive | inactive | inactive | inactive | inactive | inactive | inactive | 
CC(=O)OCC(=O)[C@@]1(OC(C)=O)[C@@H](C)C[C@H]2[C@@H]3C[C@H](F)C4=CC(=O)C=C[C@]4(C)[C@@]3(F)[C@@H](O)C[C@@]21C |  | inactive | inactive | inactive | inactive | inactive | inactive | inactive | 
NCCCC[C@H](N[C@@H](CCc1ccccc1)C(=O)O)C(=O)N1CCC[C@H]1C(=O)O | inactive | inactive |  | inactive | inactive | inactive | inactive | inactive | 
CC(C)N=C(N)/N=C(\N)Nc1ccc(Cl)cc1 |  | inactive | inactive | inactive |  |  |  |  | 
C[n+]1c2cc(N)ccc2cc2ccc(N)cc21 (tested in a mixture with another compound) |  | 11.9 µM (active) | 15 µM (active) | 2.99 µM (active) | 0.75 µM (active) | 2.99 µM (active) | 1.5 µM (active) |  | 
Cc1c(F)c(N2CCNC(C)C2)cc2c1c(=O)c(C(=O)O)cn2C1CC1 (stereo not drawn) | inactive | inactive | inactive | inactive | inactive | inactive | inactive | inactive | 
c1ccc(OCc2ccc(CCCN3CCOCC3)cc2)cc1 |  | inactive | inactive | inactive |  |  |  | inactive | 
CCCOC(C(=O)OC1CCN(C)CC1)(c1ccccc1)c1ccccc1 |  | inactive | inactive | inactive |  | inactive |  | inactive | 
CCCCOc1ccc(OCCCN2CCOCC2)cc1 |  | inactive | inactive | inactive | inactive | inactive | inactive | inactive | 
COc1cc(-c2ccc(=O)[nH]n2)ccc1OC(F)F |  | inactive | inactive | inactive | inactive |  | inactive | inactive | 
O=S1(=O)c2cccc3cccc(c23)N1CCCN1CCN(c2ccc(F)cc2)CC1 |  | inactive | inactive | inactive |  | inactive |  | inactive | 
